# In the library only some 19% were active in any assay of this set; here they are far more common.
# HT1080NT lethal – qHTS for induction of synthetic lethality in tumor cells producing 2HG: qHTS for the HT-1080-NT fibrosarcoma cell line | HT-1080-NT fibrosarcoma viability, CellTiter-Glo ATP luminescence, 48 h | Potency, µM (series often up to 46.1 µM), without a hit: at the highest dose activity, negative = less viability, actives largely listed as cytotoxic | hit rate 1.6% among 360,000 | AID 686970, 2013;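 further: NT is the 2HG producing partner of a matched IDH1 knockdown line; potency means the concentration at half of the fitted maximal effect; 0% = DMSO-treated cells and -100% = media-only wells without cells; nearly all actives have a fitted effect of over 55% in size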
#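 Viability by CellTiter-Glo luminescence after 48 h compound exposure at 37C of HT-1080-NT cells (750/well, RPMI, 5% FBS). % activity scaled between DMSO wells and medium-only wells, then curve-fitted and categorized by curve class.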
# HT1080 IDH1KD tx – qHTS for induction of synthetic lethality in tumor cells producing 2HG: qHTS for the HT-1080-IDH1KD cell line | HT-1080 IDH1 knockdown viability, ATP luminescence, 48 h | Potency, µM (highest dose often 46.1 µM), for the others: at the highest dose activity, negative = toxicity, usual class: cytotoxic | hit rate 2% among 360,000 | AID 686971, 2013;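 further: potency means the concentration at half of the fitted maximal effect; 0% = DMSO wells and -100% = cell-free medium wells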
#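 % activity derives from luminescence (CellTiter-Glo), normalised to DMSO and no-cell wells. HT-1080-IDH1KD cells, 750/well, had 48 h compound exposure at 37 °C.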
# IL1B secr inh – qHTS for Inhibitors of Inflammasome Signaling: IL-1-beta AlphaLISA Primary Screen; activity change, % at 57.5 µM; THP-1 LPS/ATP IL-1B secretion, AlphaLISA, 16 h; active compounds read low; AID 743279, 2014; hit rate 4.7% among 360,000; in the data active means activity change below about -50%; inconclusive means mostly about -30% to -49%
#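 Secreted IL-1B measured by AlphaLISA bead assay after 16 h compound exposure of THP-1 cells; compounds (final up to 57.5 uM) added 1 h before LPS (250 ng/mL) and ATP (1.25 mM) stimulation; lower signal means less secretion.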
# TDP1 cell CPT – qHTS for Inhibitors of human tyrosyl-DNA phosphodiesterase 1 (TDP1): qHTS in cells in presence of CPT | chicken DT40 Tdp1-/-;hTDP1 cells + 20 nM CPT, ATP luminescence, 48 h | hit rate 12% among 420,000 | Potency, µM (highest dose often 46.2 µM), inactives show at the top dose activity change, negative = growth inhibition, actives largely listed as inhibitors; further: potency means the concentration at half of the fitted maximal effect; nearly all actives have a fitted effect of over 55% in size
#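 Chicken DT40 Tdp1-/- cells complemented with human TDP1, 400 cells/well, exposed to compounds plus 20 nM camptothecin for at least 48 h at 37 C; viability read as ATP content by CellTiter-Glo luminescence.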
# TDP1 cell noCPT – qHTS for Inhibitors of human tyrosyl-DNA phosphodiesterase 1 (TDP1): qHTS in cells in absence of CPT | DT40 Tdp1-/- hTDP1 cells, no CPT, ATP luminescence, 48 h | hit rate 15% among 420,000 | Potency, µM (doses to about 46.2 µM), without a hit: at the top dose activity change, negative = growth inhibition, usual class: inhibitors; further: potency means the concentration at half of the fitted maximal effect; nearly all actives have a fitted effect of over 55% in size
#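 Growth of hTDP1-complemented DT40 Tdp1-knockout cells is measured by ATP luminescence after at least 48 hr compound exposure at 37 °C, with DMSO substituting for the 20 nM CPT used in the parallel screen.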
# * hit, by the source's call; ? = inconclusive; · = no result given. Unless noted, the call rests on the fitted dose curve; in most records, active means well fitted curve in the direction sought with a large enough effect; inconclusive means small, poorly fitted or top-dose-only effect, or another doubt; inactive means no such curve, though single readings can be large; an effect the other way counts as inactive or inconclusive. Unless noted, on the % scale 0 is the no-effect control and ±100 the full control effect.
SMILES,HT1080NT lethal,HT1080 IDH1KD tx,IL1B secr inh,TDP1 cell CPT,TDP1 cell noCPT
C=CCNC(=S)NNC(=O)c1cccn(Cc2ccc(Cl)cc2Cl)c1=O,3%,-21%,14,16µM*,?
COc1cc(Br)cc(CNc2ccc(F)c([N+](=O)[O-])c2)c1O,-26%,?,-95*,?,?
COc1ccc(C)cc1Nc1n[n+](-c2ccccc2)c(-c2ccc(OC)c(OC)c2OC)s1,?,?,59,16µM*,18µM*
CCCn1cc(S(=O)(=O)c2cc(C)ccc2C)c(=O)c2cc(F)c(N3CCCCCC3)cc21,·,·,·,?,-84%
CN(C)C(CNc1ccc(S(C)(=O)=O)cc1[N+](=O)[O-])Cc1ccccc1 (stereo not drawn),-2%,-1%,-20,0%,-23%
CCc1nc2ccc(C(=O)NCc3ccc(OC)cc3)cn2c1N(C)CCC(C)C,?,?,?,?,23µM*
COC(=O)c1ccc(NC(=O)N2CCN(Cc3cc(=O)n4nc(-c5ccc(C)cc5)sc4n3)CC2)cc1,·,·,·,-1%,-10%
Cc1nn(-c2ccccc2)c(Cl)c1C(=O)N1CCN(c2ncnc3c2cnn3-c2ccccc2)CC1,21µM*,?,-74*,3.3µM*,4.1µM*
CCc1nnc(SCC(=O)Nc2ccc(F)cc2)o1,-18%,1%,29,1%,20%
COc1ccccc1CCNC(=O)Cc1c(C)c2c(O)cc(C)cc2oc1=O,·,·,·,?,-31%
COc1ccc(-n2c3c(cc(-c4nc(-c5ccc(Cl)cc5)cs4)c2=O)C(=O)CC(C)(C)C3)cc1Cl,·,·,·,-12%,-6%
CCCCc1ccc(NC(=S)NCc2ccc(OC)cc2)cc1,-14%,?,-9,?,18µM*
COc1ccc(NC(=O)CSc2ccc(-c3ccccn3)nn2)cc1OC,14%,2%,73,23µM*,16µM*
S=C(NN=Cc1ccccn1)N(Cc1ccccn1)Cc1ccccn1,-21%,?,59,0.65µM*,0.92µM*
NS(=O)(=O)c1cccc(NC(=O)CCSc2ccccc2Cl)c1,3%,12%,0,-11%,3%
COC(=O)c1ccc(C)c(NC(=O)Cc2coc3cc(OC)ccc23)c1,-14%,-1%,49,-14%,?
COc1cc2c(cc1OC)CN(C(=O)/C=C/c1ccc([N+](=O)[O-])cc1)CC2,14%,-4%,-5,18µM*,16µM*
CCOC(=O)c1c(C)[nH]c2c1cc(O)c1ccccc12,?,?,-15,?,?
COc1cccc(-c2nc(CS(=O)(=O)CC(=O)N3CCCCC3)c(C)o2)c1,1%,-7%,0,-14%,-2%
CCN(CC(=O)NC(C)C)Cc1nc2sc3c(c2c(=O)[nH]1)CCC3,-1%,-8%,34,3.3µM*,4.6µM*
COc1cccc(Nc2nc(C)cc(C)c2C(N)=O)c1,?,29%,-1,-9%,-5%
O=C(NCC1CCCO1)C1CCN(C2CCN(CCCC3CCCC3)CC2)CC1 (stereo not drawn),-21%,-29%,-28,15µM*,23µM*
CCCC(O)(c1ccc(Br)cc1)C(CN1CCOCC1)c1ccc(Cl)cc1 (stereo not drawn),?,?,-84*,?,?
Cc1c(C(=O)N2CCN(c3cccc(Cl)c3)CC2)cccc1[N+](=O)[O-],-10%,-14%,-1,16µM*,16µM*
Cn1cnc2c(cnn2C)c1=N,6%,8%,-4,10%,-15%

# Assay outcomes: PubChem, National Center for Advancing Translational Sciences (NCATS)
